In PubChem BioAssay AID743126 (The Scripps Research Institute Molecular Screening Center, 2013):
In all, about 370,000 compounds went through this assay and about 2,100 (0.57%) were called active. For the sample, actives were picked, then their nearest neighbours and some compounds at random. Values without a mark were called inactive.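 How the source made its calls: active means inhibition above mean plus 3 SD of compounds lying within the high and low control bounds (cut at about 19% in these data); inactive means the rest.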

What follows are compounds tested against Group 3 secretory phospholipase A2 (Homo sapiens) (UniProt Q9NZ20) (assay: human group III sPLA2 inhibitors, primary screen, biochemical, QFRET, BODIPY PC-A2 liposome substrate (AID 743126;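 further: 0% = median of test compound wells and 100% = no enzyme DMSO wells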)). Settings: QFRET BODIPY PC-A2 liposome hydrolysis, fluorescence; at 12.2 µM; active compounds read high.
Chain of Group 3 secretory phospholipase A2 (Homo sapiens) (Q9NZ20 whole entry, looked up): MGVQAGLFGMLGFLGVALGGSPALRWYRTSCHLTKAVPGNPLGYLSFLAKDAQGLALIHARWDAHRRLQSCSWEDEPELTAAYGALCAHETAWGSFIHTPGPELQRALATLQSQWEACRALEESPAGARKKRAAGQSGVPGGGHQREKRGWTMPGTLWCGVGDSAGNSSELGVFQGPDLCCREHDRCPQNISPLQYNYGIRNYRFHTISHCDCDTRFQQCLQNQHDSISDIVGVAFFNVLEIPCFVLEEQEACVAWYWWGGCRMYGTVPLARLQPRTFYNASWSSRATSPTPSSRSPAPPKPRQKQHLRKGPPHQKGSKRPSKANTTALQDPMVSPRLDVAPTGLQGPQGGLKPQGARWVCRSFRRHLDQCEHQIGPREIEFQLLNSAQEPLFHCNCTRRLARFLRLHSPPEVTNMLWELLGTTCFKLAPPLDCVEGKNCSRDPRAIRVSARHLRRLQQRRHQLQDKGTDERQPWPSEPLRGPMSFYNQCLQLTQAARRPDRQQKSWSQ

SMILES | inhibition
CC(=O)c1ccc(Nc2nc(C(N)c3ccccc3Cl)cs2)cc1 (stereo not given) | -4.25%
CCN(CC)C(=O)CSc1nc2ccccc2n1CC(=O)N1CCN(c2ccccc2OC)CC1 | 0.24%
C=CC[n+]1c(-c2ccc(C)cc2)csc1NNC(=O)Nc1ccccc1 | 2.33%
C=CCN1C(=O)[C@@H](CC(=O)N2CCN(C(=O)OCC)CC2)[C@]2(C(=O)OCC)CCCCC/C=C/12 | 3.8%
CCOC(=O)NN1C(=O)c2ccccc2NC1c1cccc(O)c1 (stereo not given) | -3.61%
COc1ccc(-n2c(SCC(=O)Nc3ccc(C)c(Cl)c3)nc3ccccc3c2=O)cc1 | 14.2%
O=C(Cc1c(Cl)cccc1Cl)NC1CC1 | 2.07%
COc1ccc(-n2c(SCC(=O)Nc3ccc4cn[nH]c4c3)nnc2-c2cccnc2)cc1 | 3.42%
COC(=O)[C@]12C[C@H](CC(=O)NCc3ccccc3)C(=O)N(CCc3ccc(OC)c(OC)c3)C1=C[C@H](C(C)(C)C)O[C@@H]2C | -21.4%
O=C(COc1ccc(S(=O)(=O)NCCc2ccccc2)cc1)N1CCCC1 | -5.12%
CC(=O)OC12CCCN(C1)/C(=C/c1ccncc1)C2 (stereo not given) | 8.67%
O=[N+]([O-])c1cc(Cl)cc(/C=N/NC(=S)Nc2cc(S(=O)(=O)N3CCOCC3)ccc2Cl)c1O | 16.3%
Cc1cccc(C(=O)NC(=S)N(C)C2CCCCC2)c1 | 7.08%
Cc1ccc(NC(=S)NNC(=O)CSc2nnc(SCc3ccccc3Cl)s2)cc1 | 19.7% (active)
C/C(Cc1ccccc1)=N\NC(=O)CNC(=O)c1ccc2c(c1)OCCO2 | -4.8%
Cc1ccccc1NC(=O)C1CCN(c2ncccn2)CC1 | 19.5% (active)
COc1cc(OC)cc(-c2nc3nc(C)c(CCC(=O)NCc4ccco4)c(C)n3n2)c1 | 9.12%
COc1ccc(C2Nc3ccccc3C(=O)N2Cc2cccs2)cc1COc1c(C)cccc1C (stereo not given) | 4.57%
CCc1ccccc1NC(=O)CSc1nnc(-c2cccs2)o1 | 0.47%
COc1ccc(CSc2nnc(SCC(=O)Nc3ccccc3C(F)(F)F)s2)cc1 | -11.2%
CC(=O)Oc1ccc2c(c1)C(=O)c1ccccc1C2=O | 20.7% (active)
Cc1cc(=O)[nH]c(SCC(=O)Nc2ccc(Cl)cc2C)n1 | 1.76%
C=CCn1c(SCc2ccccc2)nc2c1c(=O)[nH]c(=O)n2C | -4.25%

SMILES | inhibition
O=C(NC1CCC1)c1ccc(C#Cc2cccc(F)c2)c[n+]1[O-] | -4.97%
COc1ccccc1OCC(=O)OCn1c(SC)nnc(C)c1=O | 21.3% (active)
Clc1ccc(-n2c(COc3ccccc3)nnc2SCc2nc3ccccc3[nH]2)cc1 | -11.3%
O=C(CSc1nnc(-c2cccs2)n1Cc1ccco1)c1ccc2c(c1)OCO2 | -35.9%
N#CC1(Nc2ccc(-c3ccc(Cl)cc3)cc2)CCCC1 | 23.6% (active)
CN(C)Cc1cn(-c2ccc(-c3noc4c3C(=O)N(CC(=O)N3CCOCC3)CC4)cc2)nn1 | 1.51%
CCCCn1c(N)c(N(CCOC)C(=O)CSCC(=O)Nc2cccc(C)c2)c(=O)[nH]c1=O | 0.3%
CN(CC(=O)Nc1ccc(OC(F)(F)F)cc1)C(=O)C1CCC1 | 14.1%
O=C(CSc1nnc(COc2ccccc2)n1Cc1ccco1)c1ccc2ccccc2c1 | -53.5%
CCOC(=O)c1cccc(NC(=O)CN(C)S(=O)(=O)c2ccc(-c3cocn3)s2)c1 | -2.93%
Cc1cc(NS(=O)(=O)c2ccc(NC(=O)CSc3nnc(SCc4ccc(F)cc4)s3)cc2)nc(C)n1 | -29.3%
O=C(OC12CCCN(C1)/C(=C/c1cccnc1)C2)C1CCCC1 (stereo not given) | -0.59%
CC(NC(=O)COC(=O)Cn1cc(C(F)(F)F)ccc1=O)c1ccccc1 (stereo not given) | 19.8% (active)
O=C(Nc1ccc(Br)cc1)OCCN1C(=O)CCC12CCC(c1ccccc1)CC2 (stereo not given) | -1.44%
CCOc1ccc(-c2n[nH]c(=S)n2/N=C/c2cc3c(cc2[N+](=O)[O-])OCO3)cc1 | 1.67%
CC(C)CNC(=O)OCc1cn(Cc2ccc(F)cc2)nn1 | 1.52%
COc1ccnc(NC(=S)N2CCN(c3ncc(C(F)(F)F)cc3Cl)CC2)c1 | 23.3% (active)
Cn1c2c(c(=O)n(C)c1=O)[C@@H]1c3c(ccc4ccccc34)OC[C@@H]1CO2 | 1.04%
CCOCC(=O)NCc1ccc2c(c1)cc(C)n2C | 12.3%
COc1ccc(-n2c(SCC(=O)NC3CCCC3)nnc2-c2ccncc2)cc1 | 12.7%
CC(=O)O[C@H]1c2ccccc2-c2ccccc2[C@@H]1OC(C)=O | 1.14%
CC(=O)/C(=N\Nc1ccc(Cl)cc1Cl)Sc1cccc2cccnc12 | 20.9% (active)
